Source: PubChem (National Center for Advancing Translational Sciences (NCATS))
Shown are actives, neighbours in structure and some others; about 2.9% of the full set was active somewhere.
DRD3 agonist: D3 dopamine receptor (human) agonism. D3R DiscoveRx beta-arrestin cells, luminescence, 90 min. 0.58% of 410,000 active. max activation, %; in the data active means max activation above about 30%
Target sequence (P35462 whole entry, looked up): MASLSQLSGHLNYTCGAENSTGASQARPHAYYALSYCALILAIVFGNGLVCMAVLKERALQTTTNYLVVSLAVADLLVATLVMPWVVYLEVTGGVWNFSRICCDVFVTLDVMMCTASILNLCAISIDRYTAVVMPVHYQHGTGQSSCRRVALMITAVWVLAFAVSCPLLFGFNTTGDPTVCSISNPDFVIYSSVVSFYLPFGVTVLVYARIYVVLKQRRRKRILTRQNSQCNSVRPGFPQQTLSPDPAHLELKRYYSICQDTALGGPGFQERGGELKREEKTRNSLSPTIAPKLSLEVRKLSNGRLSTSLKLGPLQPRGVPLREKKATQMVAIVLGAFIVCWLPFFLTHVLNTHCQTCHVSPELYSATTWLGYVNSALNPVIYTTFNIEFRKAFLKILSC
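Agonist mode: compounds and dopamine controls were applied to plated cells for 90 min at 37 degrees C after an overnight attachment at 1500 cells/well. Luminescent read-out followed 30 - 60 minutes at room temperature with DiscoveRx detection reagent.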
a7 integrin act: activators of alpha7 integrin expression for muscular dystrophy | Potency, µM (series often up to 38.3 µM), hits mostly activators | alpha7betagal myoblasts, beta-gal FDG fluorescence, 48 h | AID 624291 | 0.064% of 350,000 active; active means well fitted activation curve with a large enough effect; inconclusive means small, poorly fitted or top-dose-only effect; inactive means no such curve, though single readings can be large or run the other way; further: nearly all actives have a fitted effect of over 60% in size
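alpha7betagal+/- myoblasts (passage 13, 250/well) treated 48 h at 37C with compounds at 1:260 dilution of DMSO stock. Lysed, then beta-galactosidase activity read as FDG fluorescence (ex 480/em 540) after 30 min, with pre-read for autofluorescence.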
D3 antag: antagonists of human D3 dopamine receptor. 2.5% of 360,000 active. max response, negative = inhibition, %. P35462. D3R cells, DiscoveRx beta-arrestin luminescence, antagonist mode; hits give low values; in the data active means max response below about -50%; inconclusive means no clear call, values can overlap the other calls
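Cells expressing the human receptor were seeded at 1500 cells/well, incubated overnight at 37 degrees C in 5% CO2, then exposed to library compounds with dopamine controls for 90 minutes at 37 degrees C before luminescent detection.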
Of the large screens only hits and unclear results are named; the others gave an inactive call.

COc1ccc(-c2[nH]ncc2CN2CCC(O)(c3ccc(Cl)cc3)CC2)cc1	D3 antag inconclusive
CCC(=NCc1ccccc1)c1c(C(F)(F)F)[nH]n(-c2nc3ccccc3s2)c1=O	D3 antag -60
COc1ccc(-c2csc(Nc3cccc(C)n3)n2)cc1	none
CCN(CC)CCOC(=O)c1ccc(NC(=O)CCCN2C(=O)S/C(=C/c3ccc(OC)cc3)C2=S)cc1	D3 antag -82.7
Oc1ccccc1CNc1ccc(OC(F)(F)F)cc1	none
Cc1ccc(C(=O)NCC(=O)NCC(=O)OCC(=O)c2cccs2)cc1	none
CCN1CCN(c2ccc(S(=O)(=O)N3CCOCC3)cc2NC(=O)c2cc(Cl)nc3ccccc23)CC1	none
Cc1nc2sccn2c1P(c1c(C)nc2sccn12)c1c(C)nc2sccn12	none
C[C@H](CO)N1C[C@H](C)[C@@H](CN(C)C(=O)Nc2ccc(C(F)(F)F)cc2)Oc2c(NC(=O)Nc3ccccc3)cccc2C1=O	none
CS(=O)(=O)N1CCC(C(=O)Nc2ccc3c(c2)OCO3)CC1	none
O=C(CN1CCN(c2ccccc2)CC1)c1ccc2cc[nH]c2c1	D3 antag -63
COC(=O)C(NC(C)=O)(Nc1nc2c(C)cc(C)cc2s1)C(F)(F)F (stereo unspecified)	none
CC(C)c1nnc(NC(=O)COc2ccc3ccccc3c2)s1	none
O=C(CN1CCN(S(=O)(=O)c2ccccc2)CC1)Nc1ccc2c(c1)CCC2	D3 antag -53.1
Cc1ccc(CN2CC(C(=O)N3CCN(c4ccccc4Cl)CC3)CC2=O)cc1 (stereo unspecified)	none
COc1cccc(C(=O)NCCN2CCC(n3c(=O)[nH]c4ccccc43)CC2)c1	D3 antag -78 (no result: a7 integrin act)
Cc1ccc(NC(=O)c2cc(-c3cc(F)ccc3OCC3CCCO3)n[nH]2)cc1NS(C)(=O)=O (stereo unspecified)	none (no result: a7 integrin act)
O=C(CCNS(=O)(=O)c1ccc2c(c1)CCN2C(=O)C1CC1)N1CCN(c2ccccc2F)CC1	none (no result: a7 integrin act, D3 antag)
Cc1nc(NC(=O)c2ccncc2)sc1C(=O)N(C)C	a7 integrin act inconclusive
Cc1ccc(S(=O)(=O)c2c(COC(=O)c3ccccc3Cl)c(-c3ccccc3)nn2C)cc1	none
COc1ccc2[nH]c(=O)c(CN(c3ccccc3OC)S(=O)(=O)c3ccccc3)cc2c1	none
COc1ccc(S(=O)(=O)N2CCOC2CNC(=O)C(=O)NCCCc2ccccc2)cc1 (stereo unspecified)	none
COc1ccc(C[C@H]2CN3C(=NC[C@H]3Cc3ccccc3)N2CCNC(=O)c2ccc(C)c(Br)c2)cc1	none
CS(=O)(=O)N1CCC(Oc2ccccc2C(=O)N2CCNC(=O)C2)CC1	none
CC(C)N(CCO)C(=O)CCc1nnc(CCCc2ccccc2)o1	a7 integrin act 13µM
COc1ccc(NC(=O)CN(C)CC(=O)N(C)C2(C#N)CCC(C)CC2)cc1 (stereo unspecified)	D3 antag -50.4
CN(CCCCCCCCC(=O)/C=N/O)Cc1ccccc1	D3 antag inconclusive
O=C(Nc1ccccc1C(=O)O)c1ccc(Br)c(S(=O)(=O)NCc2ccccc2)c1	DRD3 agonist 39
CN(C)c1ccc2nc3ccc(=O)cc-3sc2c1	none
COc1ccccc1P(=O)(c1ccccc1)c1ccc([N+](=O)[O-])cc1 (stereo unspecified)	none
O=C(c1cccc(C(F)(F)F)c1)N1CCC(O)(CS(=O)(=O)Cc2ccccc2Cl)CC1	none
CCOC(=O)C1CCN(C(=O)CN(Cc2ccc(Cl)cc2)S(C)(=O)=O)CC1	D3 antag -56
Clc1ccc2c(N3CCCC3)ccnc2c1	none
O=c1cc(CSc2ccccc2)[nH]c(=S)[nH]1	D3 antag -95.2
Cc1cc(O)cc(=O)n1CCc1ccccc1	none
Clc1ccc(Cl)c(OCCCCN2CCNCC2)c1	none
COC(=O)c1ccc(NC(=S)N2CCN(C(=O)c3ccco3)CC2)cc1	none
Nc1ccc(S(=O)(=O)NN=CC=Cc2ccccc2[N+](=O)[O-])cc1	D3 antag -65
COc1cc(-c2cc(C(=O)Nc3ccc(S(=O)(=O)Nc4ncccn4)cc3)c3ccccc3n2)cc(OC)c1OC	none
CCc1ccc(-c2c(C)sc(NC(=O)C3CCC3)c2C#N)cc1	none
CC(=O)Oc1ccc(C(=O)Nc2cccc(NC(=O)c3ccco3)c2)cc1	D3 antag -76.1
O=C(CN1CCN(c2ccccc2O)CC1)Nc1ccc2c(c1)CCC2	D3 antag -71.5
COc1cc(OC)c2c(-c3ccccc3)cc(=O)oc2c1C(CCN1CCCCC1)c1ccc2c(c1)OCO2 (stereo unspecified)	D3 antag inconclusive
CCCCNC(=O)C1(C)CCN1C(=O)c1cc(-c2ccccc2)cs1 (stereo unspecified)	none (no result: a7 integrin act)
COc1ccc(S(=O)(=O)N2CCN(CCCOc3ccc(F)cc3)CC2)cc1OC	none
CCNC(=S)NC1CC2CCC(C1)N2Cc1ccccc1 (stereo unspecified)	D3 antag -76
Cc1ccc(C(=O)COC(=O)CNC(=O)C(c2ccccc2)c2ccccc2)cc1[N+](=O)[O-]	D3 antag -64.4
Cc1ccc(-c2csc(N)n2)s1	none
COc1ccc(N(C)C(=O)CCC(=O)Nc2ccc3nc(N4CCOCC4)cc(C)c3c2)c(OC)c1	DRD3 agonist 35
CCC(C(=O)NCCCN(CC)Cc1ccccc1)n1nc(C)c2sc3ccccc3c2c1=O (stereo unspecified)	D3 antag -84
COC(=O)C(Cc1ccccc1)OS(N)(=O)=O (stereo unspecified)	D3 antag -58
Cc1ccc(C)c(C(=O)Cn2ncc(Cl)c(Cl)c2=O)c1	none
Nc1cc(S(=O)(=O)Nc2ccc(Br)cc2)ccc1Cl	none
COc1ccc(CCNC(=O)c2cc3c(F)cccc3s2)cc1OC	none
CCCNC(=O)C1(C)CCCN(Cc2cccn2C)C1 (stereo unspecified)	none (no result: a7 integrin act)
C=C(C)CSC1=C(C#N)C(c2ccccc2Cl)CC(=O)N1 (stereo unspecified)	none
COc1ccc(N=N/C(=C\O)C(=O)c2cccs2)cc1	a7 integrin act inconclusive
COc1ccc(C(NC(=O)CN2CCCCCC2)c2ccc(OC)cc2)cc1	D3 antag -53
CCCc1[nH]n(-c2nc3ccccc3s2)c(=O)c1C=NCC(C)C	none
Cc1ccc(C(=O)NCCCn2ccnc2)cn1	none
COc1ccc(/C=C2\CCCC3C2=NN(C(=O)c2ccco2)C3c2ccc(OC)c(OC)c2)cc1OC (stereo unspecified)	none
Cc1ccc(CNC(=O)CN(c2cccc(C)c2C)S(=O)(=O)c2ccccc2)cc1	none (no result: a7 integrin act, D3 antag)
CCNC(=O)CC1S/C(=N/N=C(\C)c2ccccc2)NC1=O (stereo unspecified)	none
O=C(Nc1ccccc1O)c1cccc(S(=O)(=O)N2CCOCC2)c1	none
Cc1[nH]n(-c2ccc([N+](=O)[O-])cc2)c(=O)c1C=NCCN1CCN(C(=O)c2ccc(Br)cc2)CC1	D3 antag -65
Cc1cn([C@H]2C[C@H](O)[C@@H](/C=C/C(=O)NCc3ccccc3)O2)c(=O)[nH]c1=O	none (no result: a7 integrin act)
O=C(NCc1ccccn1)c1ccc(NS(=O)(=O)c2cccc([N+](=O)[O-])c2)cc1	none
Nc1nc(SCc2ccc(Cl)cc2Cl)nc2nc3c(cc12)CCCC3	D3 antag -57
Cn1cc(CN2CCC(n3nccc3NC(=O)c3ccccc3Cl)CC2)c2ccccc21	D3 antag -52
N#CCCCCn1c(-c2cncs2)nc2ccccc21	D3 antag -56
